In PubChem BioAssay (EPA / NIEHS):
Active and inactive are the calls of the source. The calls were made as follows: active = hit-call score of the fitted dose curve at least 0.9, where 1 is the maximum; inactive = score below 0.9.

read-out: sulfotransferase 2A1 (SULT2A1), SULT2A1 (gene 6822); assay: LTEA_HepaRG_SULT2A1: Life Technologies and Expression Analysis (LTEA) Assay for sulfotransferase 2A1 (SULT2A1) using HepaRG (AID 2283531); settings: mRNA level, 48 h; actives raise or lower the signal
Method: LTEA_HepaRG is a cell based, multiplexed-readout assay that uses HepaRG, a human liver cell line, with measurements taken at 48 hours after chemical dosing on a 96-well plate.LTEA_HepaRG_SULT2A1 is one of 102 assay component(s) measured in the LTEA HepaRG cell culture assay. It is a marker of NR mediated transport.Data from the assay component LTEA_HepaRG_SULT2A1 was analyzed into 1 endpoint. This assay endpoint, LTEA_HepaRG_SULT2A1, was analyzed with bidirectional fitting relative to DMSO as the negative control and baseline of activity. Using a type of inducible reporter, measures of mRNA induction for gain or loss-of-signal activity can be used to understand regulation of transcription factor activity. To generalize the intended target to other relatable targets, this assay endpoint is annotated to the transferase intended target family, where the subfamily is sulfotransferase.
A total of 1060 chemcials from the ToxCast library were tested in eight-point concentration-response experiments. Cell culture and cytotoxicity assays were conducted at Thermo Fisher Scientific's Custom Services facility (Madison, WI). A single lot of human HepaRG cells (Thermo Fisher Scientific, Frederick, MD) was used for the cell culture experiments. 96-well format collagen type I coated plates of human HepaRG cells were prepared using established methods. Briefly, cryopreserved HepaRG cells were thawed, plated at a density of approximately 100,000 cells/well in HepaRG Thaw, Plate, and General Purpose media (HPRG770, Thermo Fisher Scientific), and incubated for 48 hours. 0.5% DMSO was selected as vehicle control to balance the requisite need of DMSO in HepaRG cultures to maintain differentiation (for example, baseline metabolism, proportions of hepatocytes vs. cholangiocytes), while enabling further hepatic receptor pathway activation (for example, PXR and CAR) in response to chemical exposure. 48 hours after plating, the culture medium was replaced with HepaRG Serum-Free Incudtion Media. Cells were exposed to each test chemical in duplicate and maintained in CO2 incubators for another 48 hours. Chemical plates were thawed to room temperature and 200x concentrations of treatment groups were prepared. 8-point conentration-reponse curves were made with the highest exposure at 100 uM, followed by half-log dilutions, all in 0.5% DMSO. Each test plate contained variouse controls, induction positive controls (1mM phenobarbital), cytotoxicity positive controls ([…] aflatoxin B1), vehicle controls (0.5% DMSO), and total lysis controls (0.5% DMSO). Cell morphology images were taken using an Essen IncuCyte FLR automated microscope, with six 96-well plates imaged in about 24 minutes. Images were captured and exported and JPEG files. Spent culture media was transfered to black-well plates for the LDH assay, and remaining media was sorted at -80 C for later use. Cells were treated with RLT buffer and frozen until shipped for gene expression analysis. Total RNA was isolated from the cell suspension in 75 uL of Buffer RLT (Qiagen, Germantown, MD 20874) by Quintiles/Expression Analysis (Durham, NC) using a custom isolation procedure. Total RNA from each plate well was transferred to a preamplification plate. Fluidigm's 96.96 Dynamic ArrayTM (Fluidigm, Amsterdam, the Netherlands) technology was used for gene expression analyses by quantitative reverse transcription polymerase chain reaction (qRT-PCR, performed by Quintiles/Expression Analysis, Durham, NC)89. Standard TaqManTM Assays (Applied Biosystems/ThermoFisher Scientific, Foster City, CA) were used to assess the expression of 93 genes selected based on their selectivity and sensitivity to important hepatic receptors known to be modulated by environmental chemicals; importance in human hepatocyte functionality; and hepatotoxicity. […]

SMILES | outcome | AC50
CCC(=NOC/C=C/Cl)C1=C(O)CC(C2CCOCC2)CC1=O (stereo not given) | inactive | –
CCOC(=O)COc1cc(-c2nn(C)c(OC(F)F)c2Cl)c(F)cc1Cl | inactive | –
CN(C)NC(=O)CCC(=O)O | inactive | –
CCCSP(=O)(OCC)SCCC | inactive | –
Cc1ccn2nc(S(=O)(=O)Nc3c(F)cccc3F)nc2n1 | inactive | –
CN(C)[C@@H]1C(=O)C(C(N)=O)=C(O)[C@@]2(O)C(=O)C3=C(O)c4c(O)cccc4[C@@](C)(O)[C@H]3[C@H](O)[C@@H]12 | inactive | –
CSc1nnc(C(C)(C)C)c(=O)n1N | inactive | –
CCc1cnc(C2=NC(C)(C(C)C)C(=O)N2)c(C(=O)O)c1 (stereo not given) | inactive | –
CCOP(=S)(OCC)Oc1ccc([N+](=O)[O-])cc1 | inactive | –
FC(F)C(F)(F)OCC(Cn1cncn1)c1ccc(Cl)cc1Cl (stereo not given) | – | 53.8 µM (active)
CCCCOC(=O)c1ccccc1C(=O)O | inactive | –
CNC(=O)ON=C(SC)C(=O)N(C)C | inactive | –
CC1=NNC(=O)N(/N=C/c2cccnc2)C1 | inactive | –
CCCCN(CC)c1c([N+](=O)[O-])cc(C(F)(F)F)cc1[N+](=O)[O-] | inactive | –
CSc1nc(NC(C)C)nc(NC(C)C)n1 | – | 84.9 µM (active)
CCNc1nc(Cl)nc(NC(C)(C)C#N)n1 | inactive | –
Cc1cc(C2CC2)nc(Nc2ccccc2)n1 | inactive | –
CC(COc1ccc(Oc2ccccc2)cc1)Oc1ccccn1 (stereo not given) | inactive | –
COP(=O)(OC)C(O)C(Cl)(Cl)Cl (stereo not given) | inactive | –
COc1cccc(C(=O)NN(C(=O)c2cc(C)cc(C)c2)C(C)(C)C)c1C | – | 32.5 µM (active)

SMILES | outcome | AC50
C=C(C)[C@H]1Cc2c(ccc3c2O[C@@H]2COc4cc(OC)c(OC)cc4[C@@H]2C3=O)O1 | – | 13.2 µM (active)
CCOP(=S)(OCC)Oc1ccc2c(C)c(Cl)c(=O)oc2c1 | inactive | –
C#CC(C)(C)NC(=O)c1cc(Cl)cc(Cl)c1 | inactive | –
CC(C1CC1)C(O)(Cn1cncn1)c1ccc(Cl)cc1 (stereo not given) | inactive | –
CNC(=O)ON=C(C)SC | inactive | –
CN1COCN(Cc2cnc(Cl)s2)C1=N[N+](=O)[O-] | inactive | –
COc1ccc(C(=CC(=O)N2CCOCC2)c2ccc(Cl)cc2)cc1OC | inactive | –
N#CSCSC#N | inactive | –
CCOC(=O)CC(SP(=O)(OC)OC)C(=O)OCC (stereo not given) | inactive | –
O=[N+]([O-])c1cc(C(F)(F)F)c(Cl)c([N+](=O)[O-])c1Nc1ncc(C(F)(F)F)cc1Cl | – | 50 µM (active)
CC1(C(=O)Nc2ccc(O)c(Cl)c2Cl)CCCCC1 | inactive | –
CNc1cnn(-c2cccc(C(F)(F)F)c2)c(=O)c1Cl | inactive | –
Cc1nn(-c2cc(NS(C)(=O)=O)c(Cl)cc2Cl)c(=O)n1C(F)F | inactive | –
CCOP(=S)(OCC)Oc1cc(C)nc(C(C)C)n1 | inactive | –
CCOP(=O)(OCC)Oc1cc(C)nc(C(C)C)n1 | inactive | –
CC(Oc1cccc(Cl)c1)C(=O)O (stereo not given) | inactive | –
CC[C@H](C)[C@H]1O[C@]2(C=C[C@@H]1C)C[C@@H]1C[C@@H](C/C=C(\C)[C@@H](O[C@H]3C[C@H](OC)[C@@H](O[C@H]4C[C@H](OC)[C@@H](NC)[C@H](C)O4)[C@H](C)O3)[C@@H](C)/C=C/C=C3\CO[C@@H]4[C@H](O)C(C)=C[C@@H](C(=O)O1)[C@]34O)O2 | – | 26.3 µM (active)
CCCCOC(=O)[C@@H](C)Oc1ccc(Oc2ccc(C#N)cc2F)cc1 | inactive | –
COP(=O)(NC(C)=O)SC (stereo not given) | inactive | –
CNC(=O)Oc1cccc2c1OC(C)(C)O2 | inactive | –
